These compounds were tested on glycogen synthase kinase-3 (GSK3A per assay name; protocol says GSK3B) (assay: GSK3 binders on small-molecule microarrays, primary screen, biochemical, small-molecule microarray, 635 nm fluorescence, GSK3A (AID 1103; also: the record names both GSK3A and GSK3B)). Conditions: small-molecule microarray binding, fluorescence 635 nm; higher = more signal.

**Q.** With `O=C1O[C@@H](c2ccccc2)[C@@H](c2ccccc2)N2[C@@H](c3ccc(O)cc3)[C@]3(C(=O)Nc4ccccc43)[C@@H](C(=O)Nc3nc4ccccc4s3)[C@H]12` as the compound, how does the composite z-score read?
**A.** 0.878

**Q.** How did the composite z-score turn out when `C=C(COC)/C(=C/C[C@@H](OC(=O)c1ccncc1)c1cccc(OCCO)c1)c1cnc2ccccc2c1` was run?
**A.** 1.3

**Q.** `O=C1O[C@@H](c2ccccc2)[C@@H](c2ccccc2)N2[C@@H](c3ccccc3OCCO)[C@]3(C(=O)Nc4ccc(C#CCCO)cc43)[C@@H](C(=O)N3CCN(c4ncccn4)CC3)[C@H]12` was tested. Which composite z-score did it give?
**A.** 0.649

**Q.** `COC(=O)C[C@H]1O[C@]2(C(=O)N(C)c3ccccc32)[C@@H](C)[C@@H]1[Si](C)(C)c1ccc(C)cc1` was tested. Which composite z-score did it give?
**A.** 0.96

**Q.** With `Cc1ccc(C(C)CC(O)C2C=CC3C(=O)N(c4ccccc4)C(=O)C3N2Nc2ccc(C(C)C)cc2)o1` (configuration not stated) as the compound, how does the composite z-score read?
**A.** 0.777

**Q.** For `C[n+]1ccc(CCCO)cc1`, which composite z-score is on record?
**A.** -0.262

**Q.** With `C=C(COC)/C(=C/C[C@@H](OC(=O)c1ccncc1)c1ccc(CO)o1)c1cnc2ccccc2c1` as the compound, how does the composite z-score read?
**A.** 1.35

**Q.** Which composite z-score does the source give for `CCOC(=O)[C@H]1C/C=C/C[C@H](C(=O)OCC)C(=O)O[C@H]2[C@@H](OC)O[C@H](CO)[C@@H](OC(=O)CCc3ccccc3)[C@@H]2OC1=O` here?
**A.** -1.46

**Q.** With `CCCCC(=C=CC[C@@H](O)c1ccc(OCCO)cc1)C[C@@H](O)COCc1ccccc1` as the compound, how does the composite z-score read?
**A.** -0.0016

**Q.** `CCCc1cccc(=O)o1` was tested. Which composite z-score did it give?
**A.** 1.04

**Q.** `COCC(=C=CC[C@H](O)c1ccc(OCCO)cc1)C[C@H](O)COCc1ccccc1` was tested. Which composite z-score did it give?
**A.** 0.351

**Q.** With `O=C(NC1CC1)[C@@H]1c2ccccc2C(=O)N(Cc2ccccc2)[C@H]1c1ccc(CO)cc1` as the compound, how does the composite z-score read?
**A.** 0.714

Source: PubChem BioAssay
